Assay outcomes as filed in PubChem BioAssay.
GDH-TPI counter: GDH-TPI coupled enzyme inhibition counter-screen. inhibition, % at 4.8 µM. AID 588335. GDH-TPI coupled enzyme counterscreen, NADH absorbance. actives 1.2% (n = 360,000); in the data active = inhibition above about 30%;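 note: 0% = DMSO wells and 100% = wells lacking the enzyme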
Mtb UGM inh: blocks M. tuberculosis UGM enzyme. P9WIQ1. purified UGM, fluorescence polarization probe displacement. inhibition, % at 10 µM. actives 0.06% (n = 320,000); in the data active = inhibition above about 10%, passing the limit was not always enough
Rv3671c inh: Rv3671c (M. tuberculosis) protease inhibition. inhibition, % at 5.96 µM. AID 2606. actives 0.048% (n = 320,000). P9WHR9; in the data active = inhibition above about 38%;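 note: extracellular domain of Rv3671c used as enzyme; 0% = enzyme with DMSO and 100% = no enzyme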
Mtb FBA inh: Mtb fructose-bisphosphate aldolase inhibition; P9WQA3; purified M. tuberculosis FBA, fluorescence read-out; inhibition, % at 1 µM; actives 2.3% (n = 360,000); in the data active = inhibition above about 27%;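 note: 0% = vehicle and 100% = reference inhibitor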
Target sequence (P9WQA3 whole entry, looked up): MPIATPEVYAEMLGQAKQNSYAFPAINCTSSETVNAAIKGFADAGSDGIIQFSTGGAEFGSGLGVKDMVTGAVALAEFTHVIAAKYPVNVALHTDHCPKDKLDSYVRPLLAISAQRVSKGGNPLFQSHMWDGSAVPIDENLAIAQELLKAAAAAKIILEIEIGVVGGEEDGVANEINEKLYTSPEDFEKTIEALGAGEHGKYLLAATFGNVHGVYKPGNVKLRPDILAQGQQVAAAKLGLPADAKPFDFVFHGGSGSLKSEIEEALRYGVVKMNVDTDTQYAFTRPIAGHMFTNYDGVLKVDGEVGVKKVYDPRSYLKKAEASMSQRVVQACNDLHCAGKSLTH
* marks the source's active call; other numbers are inactive results; nt = no result given; + = active, no number. Compounds with a hit are over-represented: about 3.5% of the library has one in this group of screens.

SMILES	GDH-TPI counter	Mtb UGM inh	Rv3671c inh	Mtb FBA inh
CNC(=O)c1ccc(-c2ccc(OC)cc2)s1	26.5	-3.3	3.0	+
CCC1=NN2C(=N)/C(=C\c3cccn3-c3c(C)cccc3C)C(=O)N=C2S1	43.9*	-0.8	-8.2	4.9
Cc1ccc(/C=N\NC(=O)/C(=C\Nc2nccc(C)n2)NC(=O)c2ccccc2)cc1	94.9*	1.6	-6.5	-4.1
COc1cccc(NC(=O)CN(C)C(C)C(=O)N2CCCCC2)c1 (stereo unspecified)	6.2	-4.0	-0.2	3.6
Cc1ccc2nc3c(cc(C(=O)NCC4CCCO4)c(=N)n3C3CCCC3)c(=O)n2c1 (stereo unspecified)	6.1	-1.1	-1.4	+
CN(Cc1ccccc1)C(=O)CC(=O)N(C)Cc1ccccc1	-4.5	1.6	1.6	-1.3
C[n+]1ccccc1/C=C/c1c(F)cccc1F	44.8*	-2.2	nt	-1.2
COc1cc(C(C(=O)Nc2c(C)cccc2C)N(C)C(=O)c2ccc(-n3cnnn3)cc2)ccc1O (stereo unspecified)	2.4	-0.1	-3.5	0.0
CC[C@]12c3[nH]c4ccc(Cl)cc4c3CCN1C(=O)[C@@H](CC(=O)NCCCn1ccnc1)C[C@@H]2C(=O)N1CCN(C(=O)c2ccco2)CC1	-7.3	nt	nt	-1.5
O=C(N/N=C/c1cccc2ccccc12)c1cc2ccccc2o1	16.5	nt	nt	1.1
O=C(CNC(=O)c1cccs1)N=Nc1c(O)[nH]c2ccc([N+](=O)[O-])cc12	34.5*	2.2	4.3	-2.2
COc1ccc(C(=O)N/C(=C\c2ccccc2)C(=O)Nc2ccc(C(=O)O)cc2)cc1	7.2	-0.7	nt	-2.1
Cc1ccc(Cn2ccc(-c3cnc(-c4ccccc4)s3)n2)cc1	25.7	3.3	-7.5	52.4*
Cc1ccc(/C=N/NC(=O)c2ccc(C(=O)N/N=C/c3ccc(C)s3)o2)s1	67.6*	-0.7	-0.5	1.4
O=C(Nc1nccs1)c1cnc2sccn2c1=O	44.8*	nt	nt	0.5
COc1ccc(N2C(=O)c3cccc4c(N(C)CCO)ccc(c34)C2=O)cc1	-8.6	20.9*	nt	-13.1
COc1ccc(C(=O)NCC(=O)N2CCN(C(=O)c3ccco3)CC2)cc1[N+](=O)[O-]	11.6	10.9*	-2.4	3.4
O=C(c1ccco1)N1CCCC(c2nc3c(nnn3Cc3c(Cl)cccc3Cl)c(=O)[nH]2)C1 (stereo unspecified)	0.0	-1.3	-3.2	0.1
O=S(=O)(Nc1ncccn1)c1ccc(Nc2ncnc3ccccc23)cc1	49.2*	-1.0	2.2	-1.3
Cc1ccc2nc(Cc3ccc(N)cc3)[nH]c2c1	9.3	1.0	3.1	1.0
COC(=O)c1ccc(Nc2c([N+](=O)[O-])ccc3nonc23)cc1	-2.1	0.3	1.9	-4.3
Cc1ccc(C(=O)NCC(=O)OCCCOC(=O)CNC(=O)c2ccc(C)cc2)cc1	-1.4	1.3	-1.6	0.0
CCCCOc1ccc(NC(=S)Nc2cc(C)nc(SCCCC)n2)cc1	1.1	1.0	-2.0	4.1
CCS(=O)(=O)Nc1ccc(C2=NN(C(=O)c3ccco3)C(c3cccs3)C2)cc1 (stereo unspecified)	46.4*	-1.8	-7.7	2.2
COCc1nnc(NC(=O)c2ccc(S(=O)(=O)N3CCCc4ccccc43)cc2)o1	5.0	1.3	-3.1	-0.9
SMILES	GDH-TPI counter	Mtb UGM inh	Rv3671c inh	Mtb FBA inh
Cc1ccc(C)c(/C(O)=C2\C(=O)C(=O)N(Cc3cccnc3)C2c2cccnc2)c1 (stereo unspecified)	37.5*	-1.3	-0.2	-16.2
CCCCSCc1nc2nc(Cl)c(Cl)nc2[nH]1	34.5*	nt	nt	-3.4
Cc1ccc2c(c1)c1ncnc(N3CCOCC3)c1n2C	10.3	1.0	11.9	126.0*
CCn1cc(/C=C(\NC(=O)c2ccc(C)cc2)C(=O)NCCCN2CCOCC2)c2ccccc21	41.5*	nt	nt	0.7
O=C(NCc1ccccn1)c1cc2c(ccc3ccccc32)oc1=O	16.9	-1.2	-4.8	172.4*
COc1ccccc1/C=N/NC(=O)c1cc2c(OC)c(OC)ccc2[nH]1	34.3*	-1.6	nt	-1.9
CCN(C(=O)COC(=O)/C(C#N)=C/c1ccc(OC)cc1)C1CCS(=O)(=O)C1 (stereo unspecified)	18.5	-0.9	0.9	1.7
O=C(NCCN1CCOCC1)c1cc2c(=O)n3ccccc3nc2n1Cc1ccccc1	15.9	2.7	-3.0	+
COc1ccc(/C=N/N(CCC(=O)NC(C)(C)C)C2=NS(=O)(=O)c3ccccc32)cc1	47.0*	-1.2	0.1	5.9
Cc1cc(=O)n2nc(N3CCCC(C(=O)NCCCN4C(C)CCCC4C)C3)sc2n1 (stereo unspecified)	-6.2	nt	nt	0.5
COCCn1c(N)c(C#N)c2nc3ccccc3nc21	9.4	-2.1	-24.5	115.5*
CC(C)(Cc1nc2ccccc2[nH]1)c1nc2ccccc2[nH]1	-1.8	nt	nt	-2.7
Cc1cc(-c2ccccc2)c2ccc(NC(=O)C(C)(C)C)nc2n1	45.5*	-0.1	6.2	13.9
CC1(C)Cc2c(cnn2-c2ccc(F)cc2)C(NC(=O)c2ccc(=O)oc2)C1 (stereo unspecified)	40.6*	4.8	1.2	-2.0
COc1ccc(/C=N\NC(=O)c2ccccc2Br)cc1COc1ccccc1	12.0	0.4	-14.3	-0.8
CCOC(=O)c1c(-c2ccccc2)oc2ccc(OC(C)C(=O)O)cc12 (stereo unspecified)	14.0	2.7	3.0	164.9*
COc1cc(/C=N/NC(=O)c2ccc(C)nc2)cc([N+](=O)[O-])c1O	24.4	-0.3	-1.5	-14.2
O=C(Cc1ccsc1)Nc1ccccc1F	-6.9	-0.8	-1.3	1.5
COCCCn1c(=O)/c(=C\c2cccc(OC)c2OC)s/c1=C(/C#N)C(=O)Nc1ccc(C(=O)O)cc1	39.5*	2.2	-19.4	-2.1
Cc1ccc(NC(=O)COC(=O)C2CC2(Cl)Cl)cc1C (stereo unspecified)	5.6	-0.4	1.2	4.2
Cc1ccc(S(=O)(=O)NC(C(=O)Oc2cc3oc(=O)cc(C)c3cc2Cl)C(C)C)cc1 (stereo unspecified)	9.2	1.6	-3.8	+
COc1ccc(/C=C/C(=O)NC(=S)NNC(=O)c2ccco2)cc1OC	26.6	0.9	11.3	2.8
CC(NC(=O)C(=O)NCCN1CCN(C(=O)c2ccc([N+](=O)[O-])cc2)CC1)c1ccccc1 (stereo unspecified)	-2.3	-1.5	3.6	5.5
O=C(O)c1cccnc1SCc1cccc(Br)c1	-4.4	0.9	-14.2	0.0
COc1ccc(CNc2oc(-c3cccc4ccccc34)nc2C#N)cc1	9.6	-2.9	-29.1	147.2*
SMILES	GDH-TPI counter	Mtb UGM inh	Rv3671c inh	Mtb FBA inh
CCCCNC(=O)C1(C)CCC(=O)N1CCCn1ccnc1 (stereo unspecified)	nt	nt	nt	3.1
CC(=O)Nc1ccc2c(COC(=O)[C@H](C)N3C(=O)C4CCCCC4C3=O)cc(=O)oc2c1 (stereo partly specified)	32.5*	0.1	3.7	+
CCOC(=O)c1ccc2nc(NC(=O)c3cccs3)sc2c1	37.8*	0.3	-11.9	25.2
C=CCNS(=O)(=O)c1ccc(C(=O)OCc2cc(=O)oc3cc(OC)ccc23)cc1	7.5	-3.7	-7.7	19.8
COc1cccc(N=CNc2cccc(OC)c2)c1	-5.3	nt	nt	0.9
CCN(C[C@H]1N[C@@](CC)(C(=O)OC)[C@H]2C(=O)N(C)C(=O)[C@@H]12)C(=O)c1ccccc1	-0.9	nt	4.5	1.9
COC(=O)CCC(C)C1CCC2C3C(OC(C)=O)CC4CC(O)CCC4(C)C3CC(O)C12C (stereo unspecified)	-1.8	nt	nt	20.6
CC(C)Nc1nc(NC(C)C)nc(SCC(N)=O)n1	-1.3	1.3	4.8	0.5
Cc1cc(=O)oc2cc(OCCSCCN3CCCCC3)ccc12	36.0*	3.0	-4.1	26.3
Cc1cc(C(=O)N/N=C/c2ccc([N+](=O)[O-])cc2)c2ccccc2n1	51.0*	0.4	-1.3	-4.6
